# From PubChem BioAssay
# Active and inactive are the calls of the source. Unless noted, no rule for the calls is given here.
# Assays:
# [1] = A549 cell viability effects, profiling panel, calcein-AM fluorescence, 48 h, basal (AID 1162); conditions: higher = more signal; also: test concentration not given here
# [2] = adipocyte viability effects, profiling panel, cell-based, 3T3-L1 adipocytes, calcein-AM fluorescence, 48 h, basal (AID 1163); conditions: 3T3-L1 adipocytes viability, higher = more signal; also: test concentration not given here
# [3] = HepG2 cell viability effects, profiling panel, calcein-AM fluorescence, 48 h, basal (AID 1164); conditions: higher = more signal; also: test concentration not given here
# [4] = MM1S cell viability effects, profiling panel, calcein-AM fluorescence, 48 h, basal (AID 1165); conditions: higher = more signal;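 also: viability of MM1S multiple myeloma cells under basal unstimulated conditions; test concentration not given here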
# [5] = basal RPMI8226 viability, no added stimulus, profiling panel, cell-based, calcein-AM fluorescence, 48 h, PK04 Diversity Set (AID 1166); conditions: RPMI8226 myeloma viability, higher = more signal;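 also: cells grown under basal conditions without added stimulus; test concentration not given here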
# [6] = basal HepG2 mitochondrial membrane potential changes, profiling panel, cell-based, JC-1 fluorescence, 24 h, 100 nL compound (AID 1167); conditions: higher = more signal; also: test concentration not given here
# [7] = basal 3T3-L1 adipocyte mitochondrial potential changes, profiling panel, cell-based, JC-1 fluorescence, 3T3-L1 adipocytes, 24 h, 100 nL compound (AID 1168); conditions: JC-1 mitochondrial fluorescence, higher = more signal, called active from +8 up or from −8 down; also: test concentration not given here
# [8] = basal RPMI8226 mitochondrial membrane potential changes, profiling panel, cell-based, JC-1 fluorescence, 24 h, 100 nL compound (AID 1169); conditions: RPMI8226 myeloma, JC-1 mitochondrial potential fluorescence, higher = more signal; also: test concentration not given here
# [9] = basal MM1S mitochondrial membrane potential changes, profiling panel, cell-based, JC-1 fluorescence, 24 h, 100 nL compound (AID 1170); conditions: higher = more signal; also: test concentration not given here
# [10] = A549 lung cancer cell viability effects, profiling panel, resazurin fluorescence, 24 h, PK04 Diversity Set (AID 1171); conditions: higher = more signal, called active from +8 up or from −8 down; also: test concentration not given here
# [11] = HepG2 liver cancer cell viability effects, profiling panel, resazurin fluorescence, 24 h, PK04 Diversity Set (AID 1172); conditions: higher = more signal; also: test concentration not given here
# [12] = basal S. cerevisiae growth modulation, no modifier, primary screen, OD600, strain BY4716, 24 h, basal condition (AID 1173); conditions: OD600, 24 h, higher = more signal, called active from +8 up or from −8 down
# [13] = MM1S myeloma cell viability, profiling panel, resazurin fluorescence, basal, 24 h, PK04 Diversity Set (AID 1174); conditions: higher = more signal, called active from +8 up or from −8 down;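 also: MM1S multiple myeloma cell line; test concentration not given here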
# [14] = target: Dihydroorotate dehydrogenase (quinone), mitochondrial (Plasmodium falciparum (isolate 3D7)) (UniProt Q08210); assay: PfDHODH enzyme inhibitors, primary screen, biochemical, C-terminal His tag, absorbance 600 nm (AID 1175); conditions: DCIP absorbance 600 nm, higher = more signal, called active from +8 up or from −8 down;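 also: recombinant parasite enzyme with a five histidine tag at its C terminus; test concentration not given here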
# [15] = P. aeruginosa biofilm formation inhibitors, primary screen, strain PAO1, LB-PBS medium, absorbance 600 nm (AID 1176); also: test concentration not given here; conditions: P. aeruginosa PAO1 growth/biofilm, A600, 12 h; higher = more signal
# [16] = S. cerevisiae RM11-1a growth modifiers, primary screen, strain RM11-1a, OD600, basal, 24 h (AID 1177); conditions: OD600, 24 h, higher = more signal, called active from +8 up or from −8 down;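 also: cultures grown under basal conditions with no added stressor; test concentration not given here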
# [17] = E. coli acrAB mutant growth effects, primary screen, E. coli filamentation inducers, strain DRC39, OD650, 24 h (AID 1178); conditions: higher = more signal, called active from +8 up or from −8 down;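 also: growth measured as culture turbidity by optical density at 650 nm; test concentration not given here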
# [18] = E. coli acrAB mutant growth effects, primary screen, E. coli filamentation inducers, strain DRC39, OD650, 48 h (AID 1179);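 also: screen aims at cell division blockers that make cells filament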; conditions: E. coli DRC39 delta-acrAB growth, higher = more signal, called active from +8 up or from −8 down
# [19] = RPMI8226 myeloma cell viability, profiling panel, resazurin fluorescence, basal, 24 h, PK04 Diversity Set (AID 1180); conditions: higher = more signal;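 also: RPMI8826 multiple myeloma cell line at 5000 cells per well; test concentration not given here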
# [20] = target: E3 ubiquitin-protein ligase XIAP (Homo sapiens) (UniProt P98170); assay: XIAP binders, primary screen, biophysical, small-molecule microarray, fluorescence 635 nm (AID 1181); conditions: small-molecule microarray binding, higher = more signal;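 also: score merges 667 nm emission and signal to noise over triplicate slides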
# Chain of E3 ubiquitin-protein ligase XIAP (Homo sapiens) (P98170 whole entry, looked up): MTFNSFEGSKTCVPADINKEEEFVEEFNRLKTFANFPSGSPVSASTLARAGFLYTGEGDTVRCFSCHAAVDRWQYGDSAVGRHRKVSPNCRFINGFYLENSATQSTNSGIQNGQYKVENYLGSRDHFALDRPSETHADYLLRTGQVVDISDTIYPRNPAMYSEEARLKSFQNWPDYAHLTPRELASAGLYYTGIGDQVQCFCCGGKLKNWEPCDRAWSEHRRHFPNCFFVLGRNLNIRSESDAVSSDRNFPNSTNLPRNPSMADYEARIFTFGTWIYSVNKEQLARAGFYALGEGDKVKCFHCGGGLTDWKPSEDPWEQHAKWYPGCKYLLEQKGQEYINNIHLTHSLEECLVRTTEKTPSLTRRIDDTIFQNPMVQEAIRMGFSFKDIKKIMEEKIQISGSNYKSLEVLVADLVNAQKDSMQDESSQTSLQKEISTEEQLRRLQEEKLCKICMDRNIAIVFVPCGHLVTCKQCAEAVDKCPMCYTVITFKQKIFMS
# Chain of Dihydroorotate dehydrogenase (quinone), mitochondrial (Plasmodium falciparum (isolate 3D7)) (Q08210 whole entry, looked up): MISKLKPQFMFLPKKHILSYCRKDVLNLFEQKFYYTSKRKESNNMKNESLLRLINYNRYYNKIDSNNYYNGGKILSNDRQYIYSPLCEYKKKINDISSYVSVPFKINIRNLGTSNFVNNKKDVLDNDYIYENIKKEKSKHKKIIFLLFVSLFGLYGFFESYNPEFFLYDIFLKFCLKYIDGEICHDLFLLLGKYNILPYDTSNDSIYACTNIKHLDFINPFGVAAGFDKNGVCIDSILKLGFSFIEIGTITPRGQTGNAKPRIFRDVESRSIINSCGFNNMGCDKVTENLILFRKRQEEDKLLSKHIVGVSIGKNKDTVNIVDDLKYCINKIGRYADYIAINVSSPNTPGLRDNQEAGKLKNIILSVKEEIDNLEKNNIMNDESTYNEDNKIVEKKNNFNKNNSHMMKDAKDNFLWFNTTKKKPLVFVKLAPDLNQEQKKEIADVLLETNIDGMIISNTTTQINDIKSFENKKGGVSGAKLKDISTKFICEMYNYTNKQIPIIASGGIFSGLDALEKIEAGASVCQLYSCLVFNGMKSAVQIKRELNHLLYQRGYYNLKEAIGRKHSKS
Structure (SMILES),z-score [1],z-score [2],z-score [3],z-score [4],z-score [5],z-score [6],z-score [7],z-score [8],z-score [9],z-score [10],z-score [11],z-score [12],z-score [13],composite z-score [14],z-score [15],z-score [16],z-score [17],z-score [18],z-score [19],composite z-score [20]
Cn1cccc1C(O)C1C=CC2C(=O)NC(=O)C2N1Nc1ccc(Cl)cc1Cl (stereo not given),-0.924,-0.457,-1.5,-3.45,-2.24,-2.72,-1.36 (inactive),-0.929,0.234,-0.299 (inactive),-1.75,-3.53 (inactive),-1.86 (inactive),0.121 (inactive),1.69 (inactive),0.441 (inactive),-1.09 (inactive),-1.28 (inactive),-1.98,0.315
CCCCCCc1nc(C2CC2)cc2c1[Si](C(C)C)(C(C)C)O[C@H]2c1ccccc1,-0.036,-0.177,-0.106,-0.892,-0.517,-1.09,-0.731 (inactive),0.573,0.0835,0.254 (inactive),-0.868,0.391 (inactive),-0.749 (inactive),0.423 (inactive),0.0672 (inactive),-0.553 (inactive),-0.476 (inactive),-0.594 (inactive),-0.249,-0.0872
O=C1N(Cc2ccccc2)c2ccccc2[C@@H]2OC(c3ccc(OCCCO)cc3)=N[C@]12Cc1ccccc1,-1.43,1.24,-1.98,-3.26,-4.42,-1.11,0.983 (inactive),-1.37,-0.884,-1.72 (inactive),-0.408,-0.87 (inactive),-3.68 (inactive),1.07 (inactive),1.25 (inactive),2.06 (inactive),1.29 (inactive),0.259 (inactive),-2.78,-0.0749
COc1ccc([Si](C)(C)[C@H]2[C@H](CC(=O)N(CCO)Cc3ccccc3)O[C@@]3(C(=O)N(Cc4cccc(N5CCOC5=O)c4)c4ccccc43)[C@@H]2C)cc1,-1.49,0.836,-2.16,-1.79,-4.29,0.917,-0.606 (inactive),-1.16,-1.56,-3.44 (inactive),-2.5,0.181 (inactive),-3.55 (inactive),0.966 (inactive),1.28 (inactive),2.36 (inactive),-0.566 (inactive),-0.639 (inactive),-3.7,-0.0562
COc1ccc([Si](C)(C)[C@H]2[C@H](CCO)O[C@@]3(C(=O)N(Cc4cccc(N5C(=O)COc6ccccc65)c4)c4ccccc43)[C@@H]2C)cc1,-0.533,0.167,-4.12,-2.21,-3.93,0.0559,1.93 (inactive),-1.05,-1.5,-2.14 (inactive),-2.46,0.422 (inactive),-3.44 (inactive),0.858 (inactive),2.44 (inactive),4.14 (inactive),2.23 (inactive),1.92 (inactive),-4.91,-0.132
COc1ccc(CCNC(=O)[C@@]2(Sc3ccc(C)cc3)CC(=O)N(C3Cc4ccccc4C3)[C@@H]2c2ccc(CO)cc2)cc1,-0.342,0.67,-1.16,-0.729,-1.35,-0.114,-0.775 (inactive),-0.608,-0.885,0.358 (inactive),0.115,0.293 (inactive),-1.13 (inactive),-0.396 (inactive),0.31 (inactive),-0.255 (inactive),0.514 (inactive),0.005 (inactive),0.136,2.04
CCOC(=O)C1=CC[C@@H](c2ccc(OCc3ccccc3)c(OC)c2)N(S(=O)(=O)c2ccc(C)cc2)[C@H]1c1ccc(SC)cc1,-0.568,0.211,0.355,-0.821,-0.906,1.37,-1.14 (inactive),0.419,-0.598,1.33 (inactive),0.579,0.49 (inactive),-0.107 (inactive),-0.322 (inactive),1.64 (inactive),-0.759 (inactive),-0.286 (inactive),-0.361 (inactive),-0.455,0.307
O=C1C2C=CC(C(O)c3ccccc3)N(Nc3ccccc3F)C2C(=O)N1c1ccccc1 (stereo not given),-0.826,-0.717,0.925,-1.06,0.379,0.12,-0.0776 (inactive),-1.04,-1.29,-0.412 (inactive),0.688,-1.64 (inactive),-1.07 (inactive),-0.104 (inactive),0.629 (inactive),0.0428 (inactive),-0.737 (inactive),0.206 (inactive),0.466,0.258
[N-]=[N+]=NCc1ccccc1[C@H]1OC(c2ccc(OCCCO)cc2)=N[C@@]1(CCS(=O)(=O)c1ccccc1)C(=O)N1CCCCC1,0.481,1.03,-0.0898,-0.133,-0.946,-0.0617,1.04 (inactive),-1.11,-1.11,-0.743 (inactive),-0.0145,0.285 (inactive),-1.55 (inactive),0.716 (inactive),0.659 (inactive),1.77 (inactive),-0.132 (inactive),-0.846 (inactive),-0.661,0.0593
